# Data: PubChem BioAssay
# Calls of active or inactive are those of the source.
# Experiments:
# [1] = target: Albumin (Bos taurus) (UniProt P02769); assay: bovine serum albumin binders on microarray, profiling panel, artefact control for SMM control protein annotation, biochemical, small-molecule microarray, Alexa647 label, 635/667 nm fluorescence (AID 1118); conditions: BSA-A647 binding, fluorescence 635 nm, higher = more signal;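 further: score merges 667 nm emission intensity and signal-to-noise per printed compound spot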
# Chain of Albumin (Bos taurus) (P02769 whole entry, looked up): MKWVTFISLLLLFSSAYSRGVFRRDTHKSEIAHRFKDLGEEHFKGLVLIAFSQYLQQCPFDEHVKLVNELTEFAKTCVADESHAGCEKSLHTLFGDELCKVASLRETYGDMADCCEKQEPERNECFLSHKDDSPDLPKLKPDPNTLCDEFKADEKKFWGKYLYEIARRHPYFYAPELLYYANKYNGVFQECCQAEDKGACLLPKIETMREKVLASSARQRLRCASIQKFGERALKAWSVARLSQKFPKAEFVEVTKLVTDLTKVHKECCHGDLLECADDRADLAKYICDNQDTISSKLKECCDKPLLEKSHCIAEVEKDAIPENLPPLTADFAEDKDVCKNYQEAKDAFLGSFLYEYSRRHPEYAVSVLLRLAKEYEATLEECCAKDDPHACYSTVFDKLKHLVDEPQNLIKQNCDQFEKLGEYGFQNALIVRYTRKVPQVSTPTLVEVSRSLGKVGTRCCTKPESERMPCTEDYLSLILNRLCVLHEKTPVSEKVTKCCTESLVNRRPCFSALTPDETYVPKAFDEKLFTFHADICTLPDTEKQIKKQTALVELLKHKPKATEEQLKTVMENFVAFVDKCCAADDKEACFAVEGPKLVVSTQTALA
# [2] = small-molecule microarray binders of probe aXIP, primary screen, biochemical, NeuroSMM set, 635/667 nm fluorescence (AID 1119); conditions: higher = more signal, called active from +8 up or from −8 down;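 further: probe is the protein aXip251-270 applied at 1 µg/mL to compound-printed slides; binding of probe to printed compounds measured as 667 nm fluorescence plus signal to noise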
# [3] = small-molecule binders of probe aNOTCH3, primary screen, biochemical, small-molecule microarray, 635/667 nm fluorescence (AID 1120); conditions: higher = more signal;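 further: probe is a biotin-tagged antibody raised against NOTCH3 rather than NOTCH3 protein; score merges spot fluorescence near 667 nm with spot signal to noise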
# [4] = small-molecule binders of probe aNOTCH2, primary screen, biochemical, small-molecule microarray, 635/667 nm fluorescence (AID 1121); conditions: higher = more signal;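 further: score merges feature fluorescence read at 667 nm with its signal to noise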
# [5] = target: Carbonic anhydrase 2 (Homo sapiens) (UniProt P00918); assay: CAII small-molecule binders, profiling panel, biochemical, small-molecule microarray, Alexa647-labelled CAII (AID 1122); conditions: CAII-A647 binding fluorescence, higher = more signal
# [6] = COS7 lysate on small-molecule microarray, probe aHis, 635 nm (AID 1123); conditions: COS7 cell lysate, fluorescence, higher = more signal;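 further: z-score combines 667nm fluorescence intensity with signal-to-noise per printed compound spot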
# [7] = compound binding in COS7 lysate, probe aLAP1, primary screen, cell lysate, small-molecule microarray (AID 1124); conditions: probe aLAP1, fluorescence, higher = more signal;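 further: lysate comes from COS7 cells expressing LAP1 and is applied at 0.3 µg/mL; score merges spot fluorescence near 667 nm with signal-to-noise over triplicate slides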
# [8] = test system: Sam68 (KHDRBS1); assay: Sam68 small-molecule binders, primary screen, biochemical, small-molecule microarray, 635 nm fluorescence (AID 1125); conditions: small-molecule microarray binding, higher = more signal;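 further: score merges 667 nm channel intensity with signal to noise over triplicate slides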
# [9] = test system: Chordin-like protein 2 (CHRDL2); assay: CHRDL2 small-molecule binders, primary screen, biochemical, small-molecule microarray, 635 nm fluorescence (AID 1126); conditions: small-molecule microarray binding, fluorescence 635 nm; higher = more signal;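 further: printed compound slides probed with Chrdl2 protein at 4 µg/mL for 1 h at 4 C; score merges 667 nm emission intensity with signal to noise over three replicate slides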
# [10] = target: Concanavalin-A (Canavalia ensiformis) (UniProt P02866); assay: ConA small-molecule binders, primary screen, artefact control for SMM control protein annotation, biochemical, small-molecule microarray, Alexa647 label, 635 nm (AID 1127); conditions: ConA-A647 binding fluorescence, higher = more signal;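 further: z combines 667 nm emission intensity with signal-to-noise across three replicate slides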
# Chain of Concanavalin-A (Canavalia ensiformis) (P02866 whole entry, looked up): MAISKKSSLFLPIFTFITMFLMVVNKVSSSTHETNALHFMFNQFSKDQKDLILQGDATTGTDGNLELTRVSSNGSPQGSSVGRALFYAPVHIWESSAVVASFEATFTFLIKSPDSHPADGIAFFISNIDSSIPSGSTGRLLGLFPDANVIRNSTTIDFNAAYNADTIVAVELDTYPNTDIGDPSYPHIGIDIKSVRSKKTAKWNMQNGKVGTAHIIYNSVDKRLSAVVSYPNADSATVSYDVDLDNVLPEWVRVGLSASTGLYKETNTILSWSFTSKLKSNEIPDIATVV
# [11] = anti-His antibody binders, primary screen, artefact control for SMM control protein annotation, biochemical, small-molecule microarray, 635 nm fluorescence (AID 1128); conditions: anti-His Alexa647 antibody binding, higher = more signal;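 further: score merges feature fluorescence with signal-to-noise for each printed compound spot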
# [12] = test system: Human papillomavirus type 1a E7 protein (residues 1-88); assay: HPV1a E7 small-molecule binders, primary screen, biochemical, small-molecule microarray, residues 1-88, 635 nm (AID 1129); conditions: small-molecule microarray binding, fluorescence 635 nm; higher = more signal
# [13] = target: Focal adhesion kinase 1 (Homo sapiens) (UniProt Q05397); assay: small-molecule microarray binders of FAK, primary screen, biochemical, 635/667 nm fluorescence, BSA, DTT (AID 1130); conditions: PTK2 binding, 635 nm fluorescence, higher = more signal;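 further: composite of spot emission at 667 nm and signal to noise over triplicate slides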
# Chain of Focal adhesion kinase 1 (Homo sapiens) (Q05397 whole entry, looked up): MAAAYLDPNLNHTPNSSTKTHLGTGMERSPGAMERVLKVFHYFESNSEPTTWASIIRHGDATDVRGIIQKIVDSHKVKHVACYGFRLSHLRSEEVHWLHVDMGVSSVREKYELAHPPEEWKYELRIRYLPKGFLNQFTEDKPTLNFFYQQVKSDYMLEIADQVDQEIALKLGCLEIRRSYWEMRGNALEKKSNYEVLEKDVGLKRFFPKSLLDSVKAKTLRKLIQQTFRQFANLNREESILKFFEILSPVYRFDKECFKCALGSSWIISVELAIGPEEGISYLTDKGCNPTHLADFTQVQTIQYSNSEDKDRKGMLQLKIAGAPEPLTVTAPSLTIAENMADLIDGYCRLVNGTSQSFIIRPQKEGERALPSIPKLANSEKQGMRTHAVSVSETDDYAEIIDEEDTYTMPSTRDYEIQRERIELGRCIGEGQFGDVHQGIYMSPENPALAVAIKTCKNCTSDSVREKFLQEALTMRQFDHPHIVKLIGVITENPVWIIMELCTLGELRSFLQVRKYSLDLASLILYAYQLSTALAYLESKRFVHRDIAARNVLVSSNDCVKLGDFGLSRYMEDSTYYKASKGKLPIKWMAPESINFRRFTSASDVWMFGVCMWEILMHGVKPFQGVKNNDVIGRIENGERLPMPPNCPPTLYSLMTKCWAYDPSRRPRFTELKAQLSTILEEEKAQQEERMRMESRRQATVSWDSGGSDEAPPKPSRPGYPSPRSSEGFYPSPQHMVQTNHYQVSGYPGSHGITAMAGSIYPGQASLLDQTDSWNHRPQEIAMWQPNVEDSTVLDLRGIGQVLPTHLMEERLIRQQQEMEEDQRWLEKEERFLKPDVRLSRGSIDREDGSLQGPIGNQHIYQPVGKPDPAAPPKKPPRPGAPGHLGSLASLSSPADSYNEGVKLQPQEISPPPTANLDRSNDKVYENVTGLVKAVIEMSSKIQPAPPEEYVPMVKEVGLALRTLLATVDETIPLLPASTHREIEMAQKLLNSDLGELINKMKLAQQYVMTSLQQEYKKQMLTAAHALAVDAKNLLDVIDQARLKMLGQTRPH
# [14] = test system: Fibrinogen (Alexa647-labelled); assay: fibrinogen binders on compound microarrays, profiling panel, artefact control for SMM control-protein annotation, biochemical, small-molecule microarray, 635/667 nm fluorescence (AID 1131); conditions: fibrinogen-A647 binding fluorescence, higher = more signal;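 further: z-score merges 667 nm fluorescence with per-spot signal-to-noise over triplicate slides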
# [15] = target: Follistatin (Homo sapiens) (UniProt P19883); assay: follistatin binders on small-molecule microarrays, primary screen, biochemical, small-molecule microarray, 635/667 nm fluorescence (AID 1132); conditions: FST binding, 635 nm fluorescence, higher = more signal
# Chain of Follistatin (Homo sapiens) (P19883 whole entry, looked up): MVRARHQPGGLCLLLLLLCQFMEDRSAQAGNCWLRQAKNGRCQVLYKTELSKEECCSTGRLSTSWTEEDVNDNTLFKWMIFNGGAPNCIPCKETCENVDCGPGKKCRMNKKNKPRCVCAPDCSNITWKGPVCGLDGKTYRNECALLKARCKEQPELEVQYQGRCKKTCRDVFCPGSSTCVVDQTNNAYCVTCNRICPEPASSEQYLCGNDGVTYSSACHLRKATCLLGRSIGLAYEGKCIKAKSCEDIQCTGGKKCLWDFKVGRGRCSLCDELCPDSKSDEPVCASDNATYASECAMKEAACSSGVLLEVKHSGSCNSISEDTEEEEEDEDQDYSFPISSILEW
# [16] = target: Fibroblast growth factor 2 (Homo sapiens) (UniProt P09038); assay: FGF2 binders on small-molecule microarrays, primary screen, biochemical, small-molecule microarray, 635/667 nm fluorescence (AID 1133); conditions: small-molecule microarray binding, FGF2, fluorescence 635/667; higher = more signal
# Chain of Fibroblast growth factor 2 (Homo sapiens) (P09038 whole entry, looked up): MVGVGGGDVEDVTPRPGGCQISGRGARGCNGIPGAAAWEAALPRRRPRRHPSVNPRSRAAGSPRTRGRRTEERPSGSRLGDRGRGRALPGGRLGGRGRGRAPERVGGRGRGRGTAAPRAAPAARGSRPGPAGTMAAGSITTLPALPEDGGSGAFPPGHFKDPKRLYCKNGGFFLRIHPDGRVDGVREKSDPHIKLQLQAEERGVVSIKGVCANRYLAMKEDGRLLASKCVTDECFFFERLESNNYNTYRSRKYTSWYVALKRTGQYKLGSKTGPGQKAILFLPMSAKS
# [17] = mitochondrial membrane potential change in A549 cells, profiling panel, cell-based, JC-1 fluorescence, basal, 24 h, 100 nL (AID 1138); conditions: higher = more signal;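 further: A549 lung adenocarcinoma cells under basal conditions with no added stimulus; test concentration not given here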
# [18] = test system: Lefty1; assay: Lefty1 binders on small-molecule microarrays, primary screen, biochemical, small-molecule microarray, 635/667 nm fluorescence (AID 1139); conditions: small-molecule microarray binding, fluorescence 635/667; higher = more signal
# [19] = test system: wheat germ agglutinin (Triticum aestivum), Alexa647-labelled; assay: wheat germ agglutinin binders on compound microarrays, profiling panel, artefact control for SMM control-protein annotation, biochemical, small-molecule microarray, 635/667 nm fluorescence (AID 1140); conditions: WGA-A647 binding, 635 nm fluorescence, higher = more signal;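 further: score merges 667 nm feature emission with signal to noise over triplicate slides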
# [20] = target: Luciferin 4-monooxygenase (Photinus pyralis) (UniProt P08659); assay: firefly luciferase enzyme inhibitors, primary screen, biochemical, luminescence, purified enzyme, 2006 set (AID 1141); conditions: SteadyGlo luminescence, 30 min, higher = more signal, called active from +8 up or from −8 down;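 further: cell-free assay with purified firefly luciferase at 100 ng per well in PBS; test concentration not given here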
# Chain of Luciferin 4-monooxygenase (Photinus pyralis) (P08659 whole entry, looked up): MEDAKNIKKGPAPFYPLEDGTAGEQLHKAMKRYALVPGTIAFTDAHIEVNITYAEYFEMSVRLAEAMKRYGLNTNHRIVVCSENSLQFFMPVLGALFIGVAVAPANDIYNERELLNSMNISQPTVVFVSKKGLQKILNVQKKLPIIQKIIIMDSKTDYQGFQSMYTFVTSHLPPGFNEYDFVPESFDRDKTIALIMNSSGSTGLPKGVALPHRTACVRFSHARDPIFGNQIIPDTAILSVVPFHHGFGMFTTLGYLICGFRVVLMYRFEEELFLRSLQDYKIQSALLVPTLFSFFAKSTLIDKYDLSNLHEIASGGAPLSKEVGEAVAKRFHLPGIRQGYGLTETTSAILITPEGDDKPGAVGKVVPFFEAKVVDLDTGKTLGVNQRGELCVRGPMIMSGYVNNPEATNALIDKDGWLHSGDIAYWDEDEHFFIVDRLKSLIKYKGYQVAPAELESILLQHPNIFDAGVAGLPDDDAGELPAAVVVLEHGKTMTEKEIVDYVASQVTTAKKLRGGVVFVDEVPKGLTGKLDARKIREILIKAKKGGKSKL
SMILES,composite z-score [1],composite Z-score [2],composite z-score [3],composite z-score [4],composite z-score [5],composite z-score [6],composite z-score [7],composite z-score [8],composite z-score [9],composite z-score [10],composite z-score [11],composite z-score [12],composite z-score [13],composite z-score [14],composite z-score [15],composite z-score [16],z-score [17],composite z-score [18],composite z-score [19],z-score [20]
C=Cc1ccc([C@H]2N[C@H](C(=O)O)CC[C@@H]2C)cc1,0.108,-0.602 (inactive),-0.178,-0.155,0.275,-0.344,0.723,-1.6,0.65,-0.437,0.126,-1.47,-0.584,-0.719,0.632,0.486,1.28,0.431,0.388,-0.33 (inactive)
CCOC(=O)[C@H](Cc1ccccc1)NC(=O)OC1CC(CCC2CC(CC)=NO2)OC2(CCCC(COC(=O)NCCC(C)C)O2)C1 (stereo not given in full),0.459,0.257 (inactive),-0.133,-0.179,0.312,0.86,-0.342,0.676,0.139,0.918,0.272,0.55,0.271,0.305,0.0871,0.342,-0.0991,-0.033,0.668,0.772 (inactive)
CCOC(=O)[C@H](Cc1ccccc1)NC(=O)CCC1CC(OC(=O)NCCc2ccc(F)cc2)CC2(CCCC(COC(=O)NCC3CCCCC3)O2)O1 (stereo not given in full),0.505,-0.539 (inactive),0.18,-0.0294,0.192,0.822,0.236,1.3,0.74,1.07,0.542,0.816,0.465,0.656,0.857,0.238,0.812,1.21,0.395,0.356 (inactive)
O=C1[C@H]2[C@H]3[C@H](O)[C@H](O)CC(=NOCc4ccccc4)[C@@H]3CC[C@H]2C(=O)N1Cc1ccc2c(c1)OCO2,0.0462,0.0289 (inactive),0.0306,-0.0131,0.618,-0.0974,-0.0389,-0.0391,0.124,-0.0139,0.0116,0.316,0.928,0.866,1.23,0.319,-0.368,0.268,0.261,0.729 (inactive)
CCOC(=O)[C@H](Cc1ccccc1)NC(=O)CCC1CC(OC(=O)NCc2cccc3ccccc23)CC2(CCCC(COC(=O)NCc3ccccc3)O2)O1 (stereo not given in full),0.561,-0.0662 (inactive),-0.0204,-0.155,0.452,1.06,-0.398,0.712,0.0223,0.649,-0.198,0.3,0.172,0.0039,0.449,0.348,-0.133,0.401,-0.0623,0.877 (inactive)
CO[C@H]1COC(=O)[C@@H](Cc2ccccc2)NC(=O)[C@@H](C)COC(=O)CCC[C@@H]1C,0.516,-0.112 (inactive),0.0257,-0.132,-0.248,0.0267,-0.0452,0.179,0.295,-0.171,4.12,-0.666,0.0469,-0.179,0.2,0.241,-0.946,0.534,-0.29,0.643 (inactive)
